Rows were chosen to be rich in hits. Some 19% of all compounds tested hit in one or more screens of this group.
TGFb SMAD3 inh = qHTS for Inhibitors of TGF-b. HepG2 CAGA-GFP TGF-b/SMAD3 reporter, GFP fluorescence, 18 h; TGF-beta stimulated, 500 pg/mL final. Potency, µM (titrated, usually from 46.1 µM), for inactives: top-dose activity, negative = inhibition, usual class: inhibitors. AID 588855, 2011. 410,000 compounds, 1.2% hits; note: potency is the fitted concentration of half-maximal effect; % is set by controls: 0 for no effect and ±100 for the full control effect; nearly all actives have a fitted effect of over 65% in size
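TGF-beta reporter screen: HEPG2 CAGA-GFP, 1% FBS, 500 pg/mL TGF-beta final, 18 h; per-cell GFP summed per well; curves fitted and categorized by class.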
HepG2 viability = qHTS for Inhibitors of TGF-b: Cytotox Counterscreen. HepG2 CAGA-GFP viability, ATP luminescence, 18 h. Potency, µM (doses to about 46.1 µM), for inactives: top-dose activity change, negative = cytotoxicity, usual class: cytotoxic. 410,000 compounds, 0.76% hits. AID 588856, 2011; note: potency is the fitted concentration of half-maximal effect
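CellTiter-Glo luminescence gave cytotoxicity after 18 hours at 37 degrees C. The cells were HepG2 CAGA-GFP in 1% FBS DMEM, stimulated with 500 pg/mL TGF-beta after compound addition. %Activity was normalised to no-cell wells (complete cell-killing) and DMSO (no toxicity), and curves were fitted and classified.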
TDP1 cell CPT = qHTS for Inhibitors of human tyrosyl-DNA phosphodiesterase 1 (TDP1): qHTS in cells in presence of CPT; chicken DT40 Tdp1-/-;hTDP1 cells + 20 nM CPT, ATP luminescence, 48 h; Potency, µM (top dose mostly 46.2 µM), for the others: at the top dose activity change, negative = growth inhibition, most hits filed as inhibitors; 420,000 compounds, 12% hits; AID 686979, 2013; note: potency is the fitted concentration of half-maximal effect; % is set by controls: 0 for no effect and ±100 for the full control effect; nearly all actives have a fitted effect of over 55% in size
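Chicken DT40 Tdp1-/- cells stably complemented with human TDP1 were seeded at 400 cells/well in medium containing 20 nM camptothecin, exposed to pin-transferred compounds, and grown at 37 °C for at least 48 hr. Viability was read as ATP luminescence.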
IL-1B inflam inh = qHTS for Inhibitors of Inflammasome Signaling: IL-1-beta AlphaLISA Primary Screen; THP-1 LPS/ATP IL-1B secretion, AlphaLISA, 16 h; stronger effect = lower value; activity change, % at 57.5 µM; 360,000 compounds, 4.7% hits; AID 743279, 2014; in the data active = activity change below about -50%; inconclusive = mostly about -30% to -49%; note: % is set by controls: 0 for no effect and ±100 for the full control effect
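THP-1 cells pretreated 1 hr with compounds (up to 57.5 uM final), then stimulated with LPS (250 ng/mL final) plus ATP (1.25 mM final); secreted IL-1B measured by AlphaLISA after 16 hr, decreased signal indicating inhibition.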
TDP1 cell noCPT = qHTS for Inhibitors of human tyrosyl-DNA phosphodiesterase 1 (TDP1): qHTS in cells in absence of CPT. Potency, µM (series often up to 46.2 µM), without a hit: at the top dose activity change, negative = growth inhibition, most hits filed as inhibitors. AID 686978, 2013. 420,000 compounds, 15% hits. DT40 Tdp1-/- hTDP1 cells, no CPT, ATP luminescence, 48 h; note: potency is the fitted concentration of half-maximal effect; % is set by controls: 0 for no effect and ±100 for the full control effect; nearly all actives have a fitted effect of over 55% in size
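Chicken DT40 Tdp1-/- cells stably complemented with human TDP1 were seeded at 400 cells/well with DMSO in place of 20 nM camptothecin. After compound pinning, cells grew at least 48 hr at 37 °C; viability read by CellTiter-Glo luminescence.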
S-ASM inh = Inhibitors of Secretory Acid Sphingomyelinase (S-ASM): qHTS; Sphingomyelin phosphodiesterase (Homo sapiens), P17405; placental ASM, HMU-PC fluorogenic substrate, 60 min; Potency, µM (highest dose often 57.5 µM), inactives show top-dose activity change, negative = inhibition, usual class: inhibitors; 340,000 compounds, 0.006% hits; AID 504937, 2011; note: potency is the fitted concentration of half-maximal effect
Target sequence (P17405 47-631 limits assumed): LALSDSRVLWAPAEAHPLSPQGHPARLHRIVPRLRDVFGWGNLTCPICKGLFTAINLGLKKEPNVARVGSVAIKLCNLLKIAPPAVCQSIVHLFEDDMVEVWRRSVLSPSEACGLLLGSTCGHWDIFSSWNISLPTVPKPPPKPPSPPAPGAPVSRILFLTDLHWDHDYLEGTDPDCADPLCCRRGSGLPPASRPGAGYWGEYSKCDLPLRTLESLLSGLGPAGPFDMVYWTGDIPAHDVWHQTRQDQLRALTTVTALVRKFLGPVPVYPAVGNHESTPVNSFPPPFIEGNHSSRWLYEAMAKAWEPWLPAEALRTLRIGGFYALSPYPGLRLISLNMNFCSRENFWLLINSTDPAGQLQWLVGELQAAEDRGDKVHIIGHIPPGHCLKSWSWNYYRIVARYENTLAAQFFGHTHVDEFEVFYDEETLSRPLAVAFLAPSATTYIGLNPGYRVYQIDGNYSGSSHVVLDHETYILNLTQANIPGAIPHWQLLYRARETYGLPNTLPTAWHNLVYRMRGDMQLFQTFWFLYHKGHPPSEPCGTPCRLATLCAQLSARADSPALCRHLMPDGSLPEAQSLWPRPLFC
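Fluorogenic HMU-PC substrate (9 uM final) is turned over by placental ASM in 60 min at 37 C after a 10 min compound preincubation. Reaction ended by alkaline stop (pH 10), with fluorescence read at 386/447 nm.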
The depositor's hits bear a star. Unless noted, calls come from the whole dose curve; as a rule, active = well fitted curve in the direction sought with a large enough effect; inconclusive = small, poorly fitted or top-dose-only effect, or another doubt; inactive = no such curve, though single readings can be large; an effect the other way counts as inactive or inconclusive.

How did CN(CC1CCCO1)S(=O)(=O)c1ccc(C(=O)Nc2nc3cc4c(cc3s2)OCO4)cc1 (stereo not given) do in these assays?
TGFb SMAD3 inh: -16%; HepG2 viability: -32%; TDP1 cell CPT: 7.3µM*; IL-1B inflam inh: 27; TDP1 cell noCPT: 10µM*; S-ASM inh: 0%

How did Cc1ccc2[nH]c3c(c2c1)CN(C(=O)CN1c2ccc(F)cc2CCC1C)CC3 (stereo not given) do in these assays?
TGFb SMAD3 inh: inconclusive; HepG2 viability: -37%; TDP1 cell CPT: -74%; IL-1B inflam inh: -21; TDP1 cell noCPT: inconclusive; S-ASM inh: -19%

What do the screens show for `O=C(c1ccc(F)cc1)N(Cc1ccccc1)C1CCS(=O)(=O)C1` (stereo not given)?
TGFb SMAD3 inh: 4%; HepG2 viability: -28%; TDP1 cell CPT: -17%; IL-1B inflam inh: 23; TDP1 cell noCPT: -21%; S-ASM inh: 5%

Results for CCCCN(C(C)=O)c1c(CC)nc2ccc(C(=O)NCCOc3ccc(OC)cc3)cn12 ?
TGFb SMAD3 inh: 19%; HepG2 viability: 5%; TDP1 cell CPT: inconclusive; IL-1B inflam inh: -5; TDP1 cell noCPT: 13µM*

How did O=S(=O)(c1ccccc1)c1nnn2c1nc(NCc1ccccc1)c1cc(Cl)ccc12 do in these assays?
TGFb SMAD3 inh: 12%; HepG2 viability: 4%; TDP1 cell CPT: 18µM*; TDP1 cell noCPT: inconclusive

How did COc1ccc(CC(=O)NCc2ccc3c(c2)cc(C)n3C)cc1 do in these assays?
TGFb SMAD3 inh: -7%; HepG2 viability: -16%; TDP1 cell CPT: -1%; IL-1B inflam inh: -3; TDP1 cell noCPT: 8%; S-ASM inh: 3%

Results for COc1ccc(C(=O)N=c2nc(-c3ccccc3)n(-c3ccccc3)s2)cc1 ?
TGFb SMAD3 inh: -1%; HepG2 viability: -14%; TDP1 cell CPT: 13µM*; TDP1 cell noCPT: inconclusive

Results for Cc1cc(N2C(=O)C=CC2=O)c([N+](=O)[O-])cc1C ?
TGFb SMAD3 inh: inconclusive; HepG2 viability: -77%; TDP1 cell CPT: 0.82µM*; IL-1B inflam inh: -3; TDP1 cell noCPT: 1.8µM*; S-ASM inh: -2%

What do the screens show for `COC(=O)C1N[C@@H]([C@@H](NC(=O)COc2ccccc2)C(=O)NCc2ccsc2)SC1(C)C` (stereo not given in full)?
TGFb SMAD3 inh: -11%; HepG2 viability: -4%; TDP1 cell CPT: 0%; IL-1B inflam inh: 8; TDP1 cell noCPT: inconclusive; S-ASM inh: -6%

How did Cc1cccc(NC(=O)C2CCCN2S(=O)(=O)c2ccc3nc(-c4ccccc4)[nH]c3c2)c1 (stereo not given) do in these assays?
TGFb SMAD3 inh: inconclusive; HepG2 viability: -25%; TDP1 cell CPT: inconclusive; TDP1 cell noCPT: 18µM*

Results for Cc1cccc(N2CCN(C(=O)C3CCN(S(=O)(=O)c4cccc5nsnc45)CC3)CC2C)c1 (stereo not given) ?
TGFb SMAD3 inh: -5%; HepG2 viability: -18%; TDP1 cell CPT: 23µM*; IL-1B inflam inh: 12; TDP1 cell noCPT: 21µM*; S-ASM inh: -5%

Results for CCCSc1nc(-c2ccccc2)[nH]c1S(=O)(=O)c1ccc(C)cc1 ?
TGFb SMAD3 inh: inconclusive; HepG2 viability: -38%; TDP1 cell CPT: inconclusive; TDP1 cell noCPT: 18µM*

What do the screens show for `Cc1ccc2c(c1)C(c1ccccc1)N(C(=O)c1ccc(S(=O)(=O)N3CCCCC3)cc1)CC(=O)N2` (stereo not given)?
TGFb SMAD3 inh: -20%; HepG2 viability: -14%; TDP1 cell CPT: inconclusive; TDP1 cell noCPT: inconclusive

What do the screens show for `N#CC1=C(S)N(c2ccccc2)C(c2ccc(-c3ccccc3Cl)o2)NC1=O` (stereo not given)?
TGFb SMAD3 inh: -5%; HepG2 viability: 4%; TDP1 cell CPT: inconclusive; IL-1B inflam inh: inconclusive; TDP1 cell noCPT: inconclusive; S-ASM inh: -1%

Results for COC(=O)c1ccc(NC(=O)c2cc(S(=O)(=O)N3CCOCC3)cn2C)cc1 ?
TGFb SMAD3 inh: -5%; HepG2 viability: -21%; TDP1 cell CPT: -6%; TDP1 cell noCPT: -4%

How did Cc1ccc(Cl)cc1-n1ncc2c(NCCCc3ccccc3)ncnc21 do in these assays?
TGFb SMAD3 inh: inconclusive; HepG2 viability: -39%; TDP1 cell CPT: 7.3µM*; TDP1 cell noCPT: inconclusive

How did COC(=O)c1ccc(C23CC4(C2)[C@H](CN(Cc2ccc(C(F)(F)F)cc2)[C@@H]4c2ccccc2)C3c2ccc(Cl)nc2)cc1 (stereo not given in full) do in these assays?
TGFb SMAD3 inh: -1%; HepG2 viability: 3%; TDP1 cell CPT: 9.2µM*; IL-1B inflam inh: 0; TDP1 cell noCPT: 10µM*; S-ASM inh: 23%

What do the screens show for `O=C(O)/C=C1\CCCc2ccccc2[C@H]1O`?
TDP1 cell CPT: -11%; TDP1 cell noCPT: -6%

How did CC(C)Cn1c(=O)n(C)c(=O)c2[nH]cnc21 do in these assays?
TGFb SMAD3 inh: 22%; HepG2 viability: -4%; TDP1 cell CPT: 7%; IL-1B inflam inh: -3; TDP1 cell noCPT: 9%; S-ASM inh: -5%

How did CCCOc1ccc(-c2c(C(=O)N/N=C/c3cccnc3)nnn2-c2nonc2N)cc1 do in these assays?
TGFb SMAD3 inh: -9%; HepG2 viability: 1%; TDP1 cell CPT: 10%; IL-1B inflam inh: 24; TDP1 cell noCPT: 10%; S-ASM inh: 2%

How did Cc1cccc(OCCSc2nc(N)cc(N)n2)c1 do in these assays?
TGFb SMAD3 inh: -6%; HepG2 viability: -5%; TDP1 cell CPT: inconclusive; IL-1B inflam inh: -27; TDP1 cell noCPT: 21µM*; S-ASM inh: -2%

Results for Cc1ccccc1-n1ncc2c(SCC(=O)N3c4ccccc4CC3C)ncnc21 (stereo not given) ?
TGFb SMAD3 inh: -26%; HepG2 viability: -16%; TDP1 cell CPT: 29µM*; IL-1B inflam inh: -92*; TDP1 cell noCPT: 20µM*; S-ASM inh: -6%

Results for Cc1ccsc1CN(C(=O)c1ccc(Br)cc1)C1CCS(=O)(=O)C1 (stereo not given) ?
HepG2 viability: -2%; TDP1 cell CPT: -19%; TDP1 cell noCPT: -18%

Results for CCOc1ccc2nc(NC(=S)N(C)C)sc2c1 ?
TGFb SMAD3 inh: -25%; HepG2 viability: -20%; TDP1 cell CPT: 1.3µM*; IL-1B inflam inh: -14; TDP1 cell noCPT: 1.2µM*; S-ASM inh: -2%

What do the screens show for `COc1ccc(-c2nc3cc(C(C)C)ccc3o2)cc1NC(=O)c1ccccc1[N+](=O)[O-]`?
TGFb SMAD3 inh: 9%; HepG2 viability: 9%; TDP1 cell CPT: 8.2µM*; TDP1 cell noCPT: 10µM*
